Measurements published in PubChem BioAssay (NCATS).
Inconclusive results are not listed. Entries that show only a call come without a potency. Activity calls are given as the source filed them. Calls come from the whole dose curve; as a rule, active = well fitted curve in the direction sought with a large enough effect; inconclusive = small, poorly fitted or top-dose-only effect, or another doubt; inactive = no such curve, though single readings can be large; an effect the other way counts as inactive or inconclusive.

Key:
[1] = qHTS of pediatric cancer cell lines to identify multiple opportunities for drug repurposing: Primary screen for SJ-GBM2 cells (AID 1347091); note: potency is the fitted concentration of half-maximal effect
Method in brief: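 Cell viability, CellTiter-Glo luminescence; 500-1,000 cells/well, 8- or 11-point titration, 48 h compound exposure at 37 degrees C, 5% CO2. Controls: DMSO neutral, bortezomib 2.3 µM final as positive.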

[2] = qHTS of pediatric cancer cell lines to identify multiple opportunities for drug repurposing: Primary screen for A673 cells (AID 1347092); note: nearly all actives have a fitted effect of over 45% in size; note: potency is the fitted concentration of half-maximal effect
Method in brief: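 48 h compound exposure, A673, 500-1,000 cells/well, 37 degrees C/5% CO2. MIPE: 11-point, 0.78 nM-46 µM; NPC: 8-point, 0.59 nM-46 µM (final). Readout CellTiter-Glo luminescence after 15 min RT.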

[3] = qHTS of pediatric cancer cell lines to identify multiple opportunities for drug repurposing: Primary screen for Saos-2 cells (AID 1347097); note: nearly all actives have a fitted effect of over 40% in size; note: potency is the fitted concentration of half-maximal effect
Method in brief: (§1)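 Quantitative HTS format: each compound titrated (MIPE 11 points from 0.78 nM, NPC 8 points from 0.59 nM) onto cells plated 5 hours earlier. After 48 h at 37 degrees C, CellTiter-Glo luminescence was recorded.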

[4] = qHTS of pediatric cancer cell lines to identify multiple opportunities for drug repurposing: Primary screen for SK-N-SH cells (AID 1347098); note: nearly all actives have a fitted effect of over 65% in size; note: potency is the fitted concentration of half-maximal effect
Method in brief: (§2)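 Cells (500-1,000/well) rested 5 h, then received compounds for 48 h; metabolically active cells were measured by CellTiter-Glo luminescence. Final concentrations spanned up to 46 µM (MIPE, 11-point) or 0.59 nM-46 µM (NPC, 8-point) in primary screens, 11-point in follow-ups.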

[5] = qHTS of pediatric cancer cell lines to identify multiple opportunities for drug repurposing: Primary screen for LAN-5 cells (AID 1347100); note: potency is the fitted concentration of half-maximal effect
Method in brief: as §2

[6] = qHTS of pediatric cancer cell lines to identify multiple opportunities for drug repurposing: Primary screen for BT-12 cells (AID 1347101); note: nearly all actives have a fitted effect of over 25% in size; note: potency is the fitted concentration of half-maximal effect
Method in brief: as §2

[7] = qHTS of pediatric cancer cell lines to identify multiple opportunities for drug repurposing: Primary screen for OHS-50 cells (AID 1347103); note: potency is the fitted concentration of half-maximal effect; nearly all actives have a fitted effect of over 40% in size
Method in brief: as §2

[8] = qHTS of pediatric cancer cell lines to identify multiple opportunities for drug repurposing: Primary screen for RD cells (AID 1347104); note: nearly all actives have a fitted effect of over 55% in size; note: potency is the fitted concentration of half-maximal effect
Method in brief: as §1

[9] = qHTS of pediatric cancer cell lines to identify multiple opportunities for drug repurposing: Primary screen for control Hh wild type fibroblast cells (AID 1347106);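 note: series mostly up to about 46 µM; a drop in luminescence marks cytotoxicity and a rise apparent proliferation; nearly all actives have a fitted effect of over 55% in size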
Method in brief: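 Cells (500-1,000/well) in growth media were settled 5 h at 37 degrees C, then given compounds for 48 h. Viability was read as CellTiter-Glo luminescence. Primary runs used MIPE at 11 points (0.78 nM-46 µM) and NPC at 8 points (0.59 nM-46 µM); follow-ups used 11 points.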

[10] = qHTS of pediatric cancer cell lines to identify multiple opportunities for drug repurposing: Primary screen for Rh30 cells (AID 1347107); note: series mostly up to about 46 µM; nearly all actives have a fitted effect of over 75% in size
Method in brief: as §2

[11] = qHTS of pediatric cancer cell lines to identify multiple opportunities for drug repurposing: Primary screen for BT-37 cells (AID 1347094); note: series mostly up to about 57 µM
Method in brief: as §1

[12] = qHTS of pediatric cancer cell lines to identify multiple opportunities for drug repurposing: Primary screen for U-2 OS cells (AID 1347096); note: nearly all actives have a fitted effect of over 50% in size
Method in brief: as §2

[13] = qHTS of pediatric cancer cell lines to identify multiple opportunities for drug repurposing: Primary screen for NB1643 cells (AID 1347099); note: nearly all actives have a fitted effect of over 50% in size; note: potency is the fitted concentration of half-maximal effect
Method in brief: as §1

[14] = qHTS of pediatric cancer cell lines to identify multiple opportunities for drug repurposing: Primary screen for Rh18 cells (AID 1347102); note: nearly all actives have a fitted effect of over 65% in size
Method in brief: as §2

[15] = qHTS of pediatric cancer cell lines to identify multiple opportunities for drug repurposing: Primary screen for MG 63 (6-TG R) cells (AID 1347105); note: nearly all actives have a fitted effect of over 50% in size
Method in brief: as §1

[16] = qHTS of pediatric cancer cell lines to identify multiple opportunities for drug repurposing: Primary screen for SK-N-MC cells (AID 1347093); note: potency is the fitted concentration of half-maximal effect
Method in brief: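 Metabolically active cells were quantified by ATP-dependent luminescence (CellTiter-Glo, 15 min at room temperature) following 48 h treatment. Cells had been plated at 500-1,000 per well and settled for 5 h beforehand.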

[17] = qHTS of pediatric cancer cell lines to identify multiple opportunities for drug repurposing: Primary screen for Rh41 cells (AID 1347108);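 note: series mostly up to about 46 µM; luminescence drop marks cytotoxic hits; nearly all actives have a fitted effect of over 70% in size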
Method in brief: as §1

[18] = qHTS of pediatric cancer cell lines to identify multiple opportunities for drug repurposing: Primary screen for NB-EBc1 cells (AID 1347095); note: potency is the fitted concentration of half-maximal effect
Method in brief: as §1

[19] = qHTS of pediatric cancer cell lines to identify multiple opportunities for drug repurposing: Confirmatory screen for A673 cells (AID 1347110);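 note: potency is the fitted concentration of half-maximal effect; cells exposed to compound for 48 h before the viability read; nearly all actives have a fitted effect of over 65% in size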
Method in brief: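 Concentration-response curves came straight from titrations: 11 points (0.78 nM to 46 µM) for MIPE and several concentrations (0.59 nM to 46 µM) for NPC in primary, 11 points in follow-up. Readout: ATP luminescence at 48 h.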

Which Potency [1] does the source give for `CCN(CC)CCOc1ccc(/C(=C(\Cl)c2ccccc2)c2ccccc2)cc1` here?
Its Potency is 18.8 µM (active).

And the Potency [2]?
The Potency was 21.1 µM (active).

And the Potency [3]?
Its Potency is 26.6 µM (active).

What about the Potency [4] of the same compound?
Its Potency is 30.7 µM (active).

And the Potency [5]?
The Potency was 18.8 µM (active).

And the Potency [6]?
The Potency was 15.5 µM (active).

And the Potency [7]?
Its Potency is 24.6 µM (active).

And the Potency [8]?
Its Potency is 23.7 µM (active).

And the Potency [9]?
Its Potency is “inactive”.

And the Potency [10]?
The Potency was “inactive”.

Which Potency [1] does the source give for `Cc1oc(-c2ccccc2)nc1CCC(=O)c1ccc(CC2SC(=O)NC2=O)cc1` (stereo not given) here?
Its Potency is “inactive”.

What about the Potency [2] of the same compound?
The Potency was “inactive”.

And the Potency [11]?
The Potency was “inactive”.

What about the Potency [12] of the same compound?
Its Potency is “inactive”.

What about the Potency [3] of the same compound?
The Potency was “inactive”.

And the Potency [4]?
The Potency was “inactive”.

What about the Potency [13] of the same compound?
Its Potency is “inactive”.

And the Potency [14]?
The Potency was “inactive”.

What about the Potency [8] of the same compound?
The Potency was “inactive”.

And the Potency [15]?
Its Potency is “inactive”.

And the Potency [10]?
Its Potency is “inactive”.

Which Potency [16] does the source give for `C/C=C(/C(=C/C)c1ccc(OC(C)=O)cc1)c1ccc(OC(C)=O)cc1` here?
The Potency was 5.31 µM (active).

And the Potency [11]?
Its Potency is “inactive”.

And the Potency [12]?
Its Potency is “inactive”.

And the Potency [4]?
The Potency was “inactive”.

And the Potency [6]?
The Potency was “inactive”.

And the Potency [14]?
The Potency was “inactive”.

What about the Potency [8] of the same compound?
Its Potency is “inactive”.

And the Potency [9]?
The Potency was “inactive”.

With `Cc1c(C)c2c(c(C)c1OC(=O)CCC(=O)OCCO)CC[C@@](C)(CCC[C@H](C)CCC[C@H](C)CCCC(C)C)O2` as the compound, how does the Potency [1] read?
The Potency was “inactive”.

What about the Potency [12] of the same compound?
The Potency was “inactive”.

What about the Potency [3] of the same compound?
Its Potency is “inactive”.

And the Potency [9]?
Its Potency is “inactive”.

And the Potency [17]?
Its Potency is “inactive”.

Which Potency [9] does the source give for `O=S(=O)(O)c1ccc2nc(-c3ccccc3)[nH]c2c1` here?
Its Potency is “inactive”.

With `CN1CCC(N(Cc2cccs2)c2ccccc2)CC1` as the compound, how does the Potency [18] read?
The Potency was “inactive”.

And the Potency [12]?
Its Potency is “inactive”.

And the Potency [3]?
The Potency was 21.1 µM (active).

What about the Potency [6] of the same compound?
The Potency was 21.9 µM (active).

What about the Potency [15] of the same compound?
The Potency was “inactive”.

And the Potency [9]?
The Potency was “inactive”.

Which Potency [1] does the source give for `Cc1ccc(C(=O)Oc2ccc(C(O)CNC(C)(C)C)cc2OC(=O)c2ccc(C)cc2)cc1` (stereo not given) here?
Its Potency is “inactive”.

And the Potency [16]?
Its Potency is 0.001 µM (active).

What about the Potency [11] of the same compound?
The Potency was “inactive”.

And the Potency [18]?
The Potency was “inactive”.

What about the Potency [12] of the same compound?
Its Potency is “inactive”.

And the Potency [3]?
Its Potency is “inactive”.

What about the Potency [4] of the same compound?
The Potency was “inactive”.

And the Potency [13]?
Its Potency is 0.001 µM (active).

And the Potency [5]?
The Potency was “inactive”.

And the Potency [6]?
The Potency was 6.17 µM (active).

What about the Potency [14] of the same compound?
The Potency was “inactive”.

What about the Potency [15] of the same compound?
The Potency was “inactive”.

What about the Potency [10] of the same compound?
Its Potency is “inactive”.

And the Potency [17]?
The Potency was “inactive”.

What about the Potency [19] of the same compound?
The Potency was 0.0928 µM (active).

For `CC(C)=CCC/C(C)=C/CC/C(C)=C/C(=O)OCC(=O)[C@@]1(O)CC[C@H]2[C@@H]3CCC4=CC(=O)C=C[C@]4(C)[C@H]3[C@@H](O)C[C@@]21C`, which Potency [1] is on record?
Its Potency is 13.3 µM (active).

And the Potency [2]?
The Potency was “inactive”.

What about the Potency [11] of the same compound?
Its Potency is “inactive”.

And the Potency [18]?
The Potency was 21.1 µM (active).

And the Potency [12]?
The Potency was “inactive”.

And the Potency [4]?
Its Potency is “inactive”.

What about the Potency [13] of the same compound?
Its Potency is “inactive”.

And the Potency [5]?
Its Potency is 13.3 µM (active).

And the Potency [14]?
Its Potency is “inactive”.

What about the Potency [8] of the same compound?
Its Potency is “inactive”.

And the Potency [15]?
The Potency was “inactive”.

And the Potency [9]?
The Potency was “inactive”.

And the Potency [10]?
The Potency was “inactive”.

What about the Potency [17] of the same compound?
Its Potency is “inactive”.
